Screens from PubChem.
KinaseGlo FLuc = Kinase-Glo luciferase inhibition (counter-screen); Potency, µM (top dose mostly 38.3 µM), hits mostly inhibitors; Q27757; Kinase-Glo luciferase, ATP luminescence, 8 min; actives 0.28% (n = 200,000); note: nearly all actives have a fitted effect of over 60% in size
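Luminescence was the read-out, taken after 8-minute incubation at ambient temperature. Luciferase turned over luciferin with 10 uM ATP in imidazole pH 7.2 buffer containing KCl, MgCl2, Tween 20 and BSA.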
RORgamma inh = ROR gamma (mouse) transcription inhibition; P51450; Drosophila S2 Gal4-RORgamma UAS-luciferase reporter, 20 h; AID 2551; actives 5.4% (n = 310,000); Potency, µM (series often up to 53.6 µM), usual class: inhibitors; note: nearly all actives have a fitted effect of over 60% in size
Target sequence (P51450 whole entry, looked up, the tested form may be a part): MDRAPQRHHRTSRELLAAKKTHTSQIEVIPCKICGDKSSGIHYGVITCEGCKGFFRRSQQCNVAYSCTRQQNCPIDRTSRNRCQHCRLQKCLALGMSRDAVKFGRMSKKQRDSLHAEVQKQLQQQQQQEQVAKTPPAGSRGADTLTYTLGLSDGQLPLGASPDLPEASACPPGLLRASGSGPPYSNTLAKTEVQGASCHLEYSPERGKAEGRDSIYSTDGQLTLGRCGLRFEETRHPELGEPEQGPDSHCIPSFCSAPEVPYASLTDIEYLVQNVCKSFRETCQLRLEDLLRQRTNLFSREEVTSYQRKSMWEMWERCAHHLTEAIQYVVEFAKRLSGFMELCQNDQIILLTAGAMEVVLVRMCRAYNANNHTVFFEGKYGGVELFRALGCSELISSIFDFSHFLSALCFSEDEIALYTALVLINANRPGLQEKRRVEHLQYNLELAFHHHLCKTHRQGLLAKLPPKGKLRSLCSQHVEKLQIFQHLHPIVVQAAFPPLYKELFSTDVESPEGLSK
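Read-out: Photinus luciferase luminescence; inhibitors lower reporter signal. Insect Schneider cells with Gal4-ROR gamma fusion under metallothionein promoter, UAS reporter; 700 uM final copper sulfate induction, 20 hr, ambient temperature.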
VP16 counter = Gal4-VP16 reporter inhibition counter-screen | Drosophila S2 Gal4-VP16 UAS-luciferase, luminescence, 20 h | Potency, µM (highest dose often 53.6 µM), usual class: inhibitors | actives 3.5% (n = 310,000) | AID 2546;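 note: Gal4-VP16 expression switched on by copper sulfate through the metallothionein promoter; nearly all actives have a fitted effect of over 50% in size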
Hits are given with their value; - = inactive; ? = inconclusive; . = no result given; [ ] = remark or other dose. Shown are actives, neighbours in structure and some others; about 6.4% of the full set was active somewhere. Calls come from the whole dose curve; as a rule, active = well fitted curve in the direction sought with a large enough effect; inconclusive = small, poorly fitted or top-dose-only effect, or another doubt; inactive = no such curve, though single readings can be large; an effect the other way counts as inactive or inconclusive.

SMILES | KinaseGlo FLuc | RORgamma inh | VP16 counter
COc1ccc(-c2ccc(OC)c(C3C4C=CCC(C)C4C(=O)N3Cc3ccccc3)c2)cc1 (stereo not drawn) | . | - | -
Cc1csc(NC(=O)c2ccccc2O)n1 | - | - | -
COc1ccc2oc(C(=O)OC/C(O)=C(\C#N)c3nc4ccccc4[nH]3)c(C)c2c1 | . | ? | -
N#Cc1cc(O)c(-n2nnc3ccccc32)cc1C#N | - | - | -
OCC(CO)(CO)N=Cc1c(O)ccc2ccccc12 | - | - | -
CCN(Cc1ccccc1)S(=O)(=O)c1ccc(C(=O)Nc2nnc(-c3ccccc3OC)o2)cc1 | - | 0.199µM | 0.355µM
O=C(Cn1cncn1)N/N=C/c1ccccc1O | . | 8.91µM | ?
NC(=O)c1ccc(NC(=O)CSc2nncn2-c2ccccc2)cc1 | . | - | -
O=C(NC(=S)NCCc1ccccc1)c1ccccc1F | . | 17.8µM | ?
CSc1nc2oc3c(c2c2nncn12)CC(C)(C)SC3 | - | - | 12.6µM
Cc1nn(Cc2ccc(C(=O)Nc3ccc(C(=O)OC(C)C)cc3)o2)c(C)c1Cl | - | 1.58µM | -
Cc1cccc(/C=C2/S/C(=N/N=C3\CC4CCC3(C)C4(C)C)NC2=O)c1 (stereo not drawn) | - | 8.9µM | ?
CC1=CC(C)(C)NC(=S)N1C(C)c1ccccc1 (stereo not drawn) | . | 2.2µM | 4µM
CCOc1ccc(N(CC(=O)Nc2ccccc2OCC)S(=O)(=O)c2c(C)noc2C)cc1 | . | - | -
Cc1cccc(NC(=S)N/N=C2\CC(C)(C)Oc3ccc(O)cc32)c1 | - | 4.5µM | 3.2µM
COC(=O)c1ccc2nc(NC(=O)C(C)(C)C)sc2c1 | - | 2µM | 7.1µM
O=C(N/N=C\c1ccc2c(c1)CCC2)c1ccccc1O | -[7.66 µM] | . | .
CCC(C)(C)C1CCc2c(sc(N)c2C(N)=O)C1 (stereo not drawn) | - | ? | ?
COc1ccc2c(c1)-c1nc(/N=C/c3ccc(O)cc3)sc1CC2 | - | - | ?
CN(C)CCN1C(=O)CC[C@]2(C)C1=CC[C@@H]1[C@@H]2CC[C@]2(C)[C@H]1CC[C@]2(C)O | -[7.66 µM] | . | .
CC1CC2=C(NC(=S)NC2c2ccc(F)cc2)/C(=C/c2ccc(F)cc2)C1 (stereo not drawn) | - | 1.58µM | 7.08µM
O=C(CCCN1C(=O)/C(=C/c2cccc(Br)c2)SC1=S)Nc1cccnc1 | - | 14µM | -
Cc1ccc2c(Cl)cc(Cl)c(OCC(=O)Nc3cc(S(=O)(=O)N(C)C)ccc3C)c2n1 | . | - | ?
S=c1[nH]nc(-c2ccncc2)n1/N=C/c1cccc(Cl)c1 | . | 4.47µM | -
Cc1ccc(O)c(CNc2cccc3cccnc23)c1 | - | - | -
SMILES | KinaseGlo FLuc | RORgamma inh | VP16 counter
O=C(NCC(=O)N1CCN(S(=O)(=O)c2cccs2)CC1)c1ccc(Cl)cc1 | - | - | -
CCCNC(=S)Nc1ccc(Cl)cc1Cl | - | 11µM | ?
CN(C)S(=O)(=O)c1cccc(C(=O)N=C2N=C3C=CC(Cl)=CN3Cc3ccccc32)c1 | . | - | ?
N#CCCN(CCC#N)S(=O)(=O)c1ccc(C(=O)Nc2nnc(C3=COCCO3)o2)cc1 | - | - | -
CC1CN(C(=O)CCC(=O)NCCCN2C(C)CCCC2C)c2ccccc2O1 (stereo not drawn) | . | - | -
CCOc1cc(C(=S)N2CCCC2)ccc1O | . | - | -
COc1cccc(-c2c(C(=O)N/N=C/c3ccco3)nnn2-c2nonc2N)c1 | . | 11µM | -
CCC(=O)NC(c1ccccc1OC)c1ccc2cccnc2c1O (stereo not drawn) | - | 5.01µM | 5.01µM
c1ccc(Cn2c(CN3CCCC3)nc3ccccc32)cc1 | - | 14.1µM | ?
O=C(NC(=S)Nc1ccccc1N1CCCC1)c1ccco1 | . | - | -
CC(=O)C1=C(O)C(=O)N(Cc2cccnc2)C1c1ccc(C(C)C)cc1 (stereo not drawn) | - | - | ?
CCCCN(C)Cc1c(O)ccc2c(=O)c(-c3ccccc3OC)coc12 | . | - | -
COc1cccc(C(=O)N=c2sc3cc(S(C)(=O)=O)ccc3n2C)c1 | - | - | ?
Cc1ccc(NC(=S)NC(=O)C2CCCC2)cc1C | . | 3.5µM | 4.5µM
C/C(=N/NC(=O)CNS(=O)(=O)c1ccc(C)cc1)c1cccc([N+](=O)[O-])c1 | - | - | -
COC(=O)CC1C(C)(C)C(=O)C2CC3=C(CC[C@]4(C)C3=CC(=O)OC4c3ccoc3)[C@@]1(C)C2=O (stereo partly drawn) | - | - | -
COc1ccc(CNc2ccnc(-c3ccc(N(C)C)cc3)n2)c(OC)c1 | . | - | -
CCCc1[nH]n(-c2nc3ccccc3s2)c(=O)c1C=NCCCOC | . | ? | -
COc1cccc(NC(=S)N(C)C2CCN(C)CC2)c1 | . | - | -
O=C(Nc1nccs1)c1ccc(Br)cc1 | . | 8.9µM | ?
O=C(COC(=O)c1cc(=O)c2ccccc2o1)Nc1ccc2ccccc2c1 | - | - | -
NNC(=O)c1cc2ccccc2cc1NS(=O)(=O)c1ccccc1 | . | 20µM | ?
COc1ccc(N2CCN(Cc3nc4ccccc4n3C)CC2)cc1 | - | 13µM | -
CN(C)c1ccc(C(=S)Nc2ccccc2)cc1 | - | 13µM | ?
COc1ccc(CN2CCN(CCc3ccccc3)C(CCO)C2)c(O)c1 (stereo not drawn) | - | - | -
SMILES | KinaseGlo FLuc | RORgamma inh | VP16 counter
CSCC[C@H](NC(=O)[C@H](Cc1ccccc1)NC(=O)[C@H](Cc1cnc[nH]1)NC(=O)CNC(=O)[C@@H](NC(=O)[C@H](C)NC(=O)[C@H](Cc1c[nH]c2ccccc12)NC(=O)[C@H](CCC(N)=O)NC(=O)[C@@H]1CCCN1C(=O)[C@@H](NC(=O)[C@@H]1CCC(=O)N1)C(C)C)C(C)C)C(N)=O | . | - | -
COc1ccc(-n2nc(C(=O)NCC(=O)NCCCN3CCN(C)CC3)c3ccccc3c2=O)cc1 | . | - | -
COc1ccc(CNC(=S)Nc2cccc(F)c2)cc1 | . | 10µM | 6.3µM
CC(c1nccs1)N(C)c1nc2nonc2nc1NC1CC1 (stereo not drawn) | - | - | -
O=c1[nH]cnc2c1cnn2Cc1ccccc1Cl | . | - | -
CCOc1ccc(CCNC(=O)Cn2ccc3ccccc3c2=O)cc1OCC | - | - | -
CC1(C)C(C=C(Cl)Cl)C1C(=O)Nc1ccc(S(=O)(=O)Nc2ncccn2)cc1 (stereo not drawn) | . | - | -
COCC#Cc1ccc(C2C(C)CCC3C(=O)N4C(CCC(C)C4c4ccc(C#CCOC)cc4)C(=O)N32)cc1 (stereo not drawn) | . | -[10 µM] | -[10 µM]
COc1ccc(CNC(=O)/C=C/c2ccco2)cc1OC | - | - | -
CCCCn1cnc2c(c(-c3ccccc3)c(-c3ccccc3)n2Cc2ccco2)c1=N | . | - | -
COCCOCCn1c(CCCO)nc2ccccc21 | - | - | -
NC(=O)c1ccccc1NS(=O)(=O)c1ccccc1 | - | - | -
O=C(CCn1cnc2ccccc21)N/N=C/c1ccc(O)cc1 | - | - | -
Cc1cccc(CN(CC(=O)N/N=C/c2cccs2)S(=O)(=O)c2ccc(Cl)cc2)c1 | - | ? | -
COc1ccc(C2CC(c3ccccc3OC(C)=O)=NN2C(C)=O)cc1 (stereo not drawn) | . | - | -
CC(C)(C)C(=O)N/C(N)=N/c1nc2ccccc2o1 | . | 3.98µM | ?
Nc1c(Cl)ncnc1N/N=C/c1ccccn1 | - | 0.4µM | 0.89µM
COc1ccc(C(=O)N2CCN(Cc3ccccn3)CC2)cc1 | . | - | -
CC[C@H](C)C(=O)O[C@H]1C[C@H](O)C=C2C=C[C@H](C)[C@H](CC[C@@H](O)C[C@@H](O)CC(=O)O)[C@H]21 | - | - | -
O=C(Cc1ccc(Cl)cc1Cl)Nc1cccc(S(=O)(=O)Nc2ccccc2F)c1 | - | ? | ?
C[C@@H](c1ccccc1)N1C(=O)[C@H]2[C@H]3[C@H](O)[C@H](O)C/C(=N/OCc4ccccc4)[C@@H]3CC[C@@H]2C1=O | . | -[10 µM] | -[10 µM]
S=c1nc(C23CC4CC(CC(C4)C2)C3)[nH][nH]1 | . | - | -
Nc1nc(CSC(=S)N2CCCCC2)nc(Nc2ccccc2)n1 | - | ? | -
Cc1ccc(NC(=O)c2ccoc2C)cc1C | 10µM | - | -
